# Data published in the supplement of paper PMC9135407.
# “And” between values parts separate entries of the source, which are not always exact repeats. Equal entries are not always repeated. Structures can show the parent of a compound that is named as a salt. The campaign covered roughly 5,800 compounds. About 620 (11%) showed activity. The entries come from a sample that favours actives as a whole. A number with no mark means an inactive call.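 Rule for the calls: active = score above a cut-off or among the top three wells of a plate; in these data no inactive exceeds 0.85.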
# Test system: primary human hepatic stellate cells (donor 1)
# Experiment: scaled lipid accumulation score (0 = DMSO-like, 1 = nortriptyline-like); higher = stronger HSC inactivation (lipid re-accumulation), active = hit call of the paper
# Conditions: 48 h
# Method: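 Primary lipid accumulation screen in primary human hepatic stellate cell myofibroblasts (donor 1, passage 8) in 384-well plates. 100 nL of library compound was pin-transferred into 30 µL medium in duplicate, and cells were treated for 48 h. The 'Scaled' score combines distance from plate baseline, toxicity and reproducibility penalties, and is normalised to nortriptyline (positive) and DMSO (negative) controls on each plate. A hit is defined as scaled >0.85 or among the top 3 wells per plate.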
# [1] = library stock concentration: 80 uM
# [2] = library stock concentration: 400 uM
# [3] = library stock concentration: 2 mM
# [4] = library stock concentration: 10 mM
# [5] = library stock concentration: 1 mM
# [6] = library stock concentration: 3.33 mM
smiles,measurement,setting,value
COC(=O)/C=C/C(=O)N(O)CCCCNCc1ccc(COC(=O)Nc2cccc3ccccc23)cc1 [Methylstat],scaled lipid accumulation score,[1],≤ 0
same,scaled lipid accumulation score,[2],≤ 0
same,scaled lipid accumulation score,[3],≤ 0
same,scaled lipid accumulation score,[4],0.26
"CCCCC[C@H](O)/C=C/[C@H]1[C@H](O)CC(=O)[C@@H]1CCCCCCCCC(=O)O [1a,1b-dihomo Prostaglandin E1]",scaled lipid accumulation score,[5],≤ 0
CC1=C(/C=C/C(C)=C/C=C/C(C)=C/C=C/C=C(C)/C=C/C=C(C)/C=C/C2=C(C)CCCC2(C)C)C(C)(C)CCC1 [Beta Carotene],scaled lipid accumulation score,[6],≤ 0
same,scaled lipid accumulation score,[4],≤ 0
CC1=C(/C=C/C(C)=C/C=C/C(C)=C/C=C/C=C(C)/C=C/C=C(C)/C=C/C2=C(C)C(=O)[C@@H](O)CC2(C)C)C(C)(C)C[C@H](O)C1=O [Astaxanthin],scaled lipid accumulation score,[4],≤ 0
CC1=C(/C=C/C(C)=C/C=C/C(C)=C/C=C/C=C(C)/C=C/C=C(C)/C=C/C2=C(C)C(=O)CCC2(C)C)C(C)(C)CCC1=O [Canthaxanthin],scaled lipid accumulation score,library stock concentration: 3.5 mM,1.25 (active)
CC(=O)N1CCCC1C(=O)O (stereo unspecified) [N-acetylproline],scaled lipid accumulation score,[4],≤ 0
C[C@]12C=CC(=O)C=C1CC[C@@H]1[C@@H]2[C@@H](O)C[C@@]2(C)[C@H]1CC[C@]2(O)C(=O)COC(=O)CCC(=O)O,scaled lipid accumulation score,[4],≤ 0
O=C(CCc1ccc(O)cc1)c1c(O)cc(O)cc1O[C@@H]1O[C@H](CO)[C@@H](O)[C@H](O)[C@H]1O [Phlorizin],scaled lipid accumulation score,[6],≤ 0
same,scaled lipid accumulation score,[4],≤ 0
CCCCC/C=C\C=C1\C(=O)CC[C@@H]1C/C=C\CCCC(=O)O,scaled lipid accumulation score,[5],≤ 0
CC(=O)OC[C@H]1O[C@@H]([S-])[C@H](OC(C)=O)[C@@H](OC(C)=O)[C@@H]1OC(C)=O.CCP(CC)CC.[Au+] [Auranofin],scaled lipid accumulation score,[4],0.439
CC[P](CC)(CC)=[Au][S][C@@H]1O[C@H](COC(C)=O)[C@@H](OC(C)=O)[C@H](OC(C)=O)[C@H]1OC(C)=O [Auranofin],scaled lipid accumulation score,library stock concentration: 2.9 mM,0.86 (active)
"CC[C@@H](CO)Nc1nc(NCc2ccc(-c3ccccn3)cc2)c2ncn(C(C)C)c2n1 [CR8, (S)-Isomer]",scaled lipid accumulation score,[6],≤ 0
CSc1nc(N)c2ncn([C@@H]3O[C@H](COP(=O)(O)OP(=O)(O)OP(=O)(O)O)[C@H](O)C3O)c2n1 (stereo partly specified) [2-Methylthioadenosine triphosphate tetrasodium],scaled lipid accumulation score,[4],≤ 0
CS(=O)(=O)c1ccc(-n2nc(C(F)(F)F)cc2-c2ccc(F)cc2)cc1,scaled lipid accumulation score,[4],≤ -0.055
C=CC(=O)Nc1ccc2ncnc(Nc3ccc(OCc4cccc(F)c4)c(Cl)c3)c2c1,scaled lipid accumulation score,[1],≤ -0.016
same,scaled lipid accumulation score,[2],≤ -0.016
same,scaled lipid accumulation score,[3],≤ -0.016
same,scaled lipid accumulation score,[6],0.132
same,scaled lipid accumulation score,[4],0.378 and 0.75
C[C@@H]1COC(Nc2ccc3ncnc(Nc4ccc(OCc5nccs5)c(Cl)c4)c3c2)=N1 [Varlitinib],scaled lipid accumulation score,[6],0.382
same,scaled lipid accumulation score,[4],0.594
CS(=O)(=O)CCNCc1ccc(-c2ccc3ncnc(Nc4ccc(OCc5cccc(F)c5)c(Cl)c4)c3c2)o1 [listing 1 of 2 here],scaled lipid accumulation score,[1],≤ 0
same,scaled lipid accumulation score,[2],≤ 0 and 0.144
same,scaled lipid accumulation score,[3],0.42
same,scaled lipid accumulation score,[4],0.429
CC(C)(O)CC(=O)NCCn1ccc2ncnc(Nc3ccc(Oc4cccc(C(F)(F)F)c4)c(Cl)c3)c21,scaled lipid accumulation score,[6],≤ 0
same,scaled lipid accumulation score,[4],0.302
Cc1ccc(CNc2ncnc3ccc(-c4ccc(CO)o4)cc23)o1,scaled lipid accumulation score,[6],≤ -0.009
same,scaled lipid accumulation score,[4],≤ 0
CS(=O)(=O)CCNCc1nc(-c2ccc3ncnc(Nc4ccc(OCc5cccc(F)c5)c(Cl)c4)c3c2)cs1.Cl.Cl,scaled lipid accumulation score,[4],1.38 (active)
CS(=O)(=O)CCNCc1ccc(-c2ccc3ncnc(Nc4ccc(OCc5cccc(F)c5)c(Cl)c4)c3c2)o1 [listing 2 of 2 here],scaled lipid accumulation score,[3],1.7 (active)
Cc1cc(Nc2ncnc3ccc(-c4ccc(CNCCS(C)(=O)=O)o4)cc23)ccc1Oc1ccn2ncnc2c1 [HER2-Inhibitor-1] [listing 1 of 2 here],scaled lipid accumulation score,[6],0.203
Cc1cc(Nc2ncnc3ccc(-c4ccc(CNCCS(C)(=O)=O)o4)cc23)ccc1Oc1ccn2ncnc2c1 [HER2-Inhibitor-1] [listing 2 of 2 here],scaled lipid accumulation score,[4],0.977 (active)
CCC(=O)Nc1ccc2ncnc(Nc3cccc(Br)c3)c2c1,scaled lipid accumulation score,[6],≤ 0
CC(C)CCCCCCC/C=C/C(=O)O [trans-.DELTA.2-11-methyl-Dodecenoic Acid],scaled lipid accumulation score,[5],≤ 0
CC(C)=CCC/C(C)=C/CC/C(C)=C/CSCC(=O)O [S-Farnesyl Thioacetic Acid],scaled lipid accumulation score,[5],0.018
CC(C)=CCC/C(C)=C/CC/C(C)=C/CSCC(=O)O [Farnesylthioacetic acid],scaled lipid accumulation score,[5],≤ -0.021
CCCCCCCCCC(=O)NC(CN1CCOCC1)C(O)c1ccccc1 (stereo unspecified) [PDMP (hydrochloride)],scaled lipid accumulation score,[5],≤ 0
C1CCN2C[C@@H]3C[C@@H](CN4CCCC[C@@H]34)[C@H]2C1 [Sparteine (-)],scaled lipid accumulation score,,≤ 0
C1CCN2C[C@@H]3C[C@@H](CN4CCCC[C@@H]34)[C@H]2C1 [Sparteine sulfate],scaled lipid accumulation score,library stock concentration: 6 mM,≤ -0.001
same,scaled lipid accumulation score,[4],0.072
CCCCC[C@H](O)/C=C/[C@H]1[C@H](O)CC(=O)[C@@H]1C/C=C\CCCC(=O)O [Dinoprostone],scaled lipid accumulation score,library stock concentration: 5.7 mM,≤ -0.006
CCCCC[C@H](O)/C=C/[C@H]1[C@H](O)CC(=O)[C@@H]1C/C=C\CCCC(=O)O [Prostaglandin E2],scaled lipid accumulation score,[5],≤ 0
same,scaled lipid accumulation score,[4],≤ -0.001
CCCCC[C@H](O)/C=C/[C@H]1[C@H](O)CC(=O)[C@@H]1C/C=C\CCCC(=O)O [Prostaglandin  E2],scaled lipid accumulation score,[5],≤ -0.021
"Cc1ccc2c(c1)C(=O)C1(O)CCN(c3ccccc3)C1=N2 (single isomer, unassigned; (-)) [(-)-Blebbistatin]",scaled lipid accumulation score,[1],≤ -0.001
same,scaled lipid accumulation score,[2],≤ -0.001
same,scaled lipid accumulation score,[5],≤ 0
same,scaled lipid accumulation score,[3],≤ -0.001
same,scaled lipid accumulation score,[6],≤ -0.009
same,scaled lipid accumulation score,[4],0.264
CCCCC/C=C\C/C=C\CC/C=C\CCCC(=O)OC [Pinolenic Acid methyl ester],scaled lipid accumulation score,[5],≤ 0
CC(C)(C)c1cnc(CSc2cnc(NC(=O)C3CCNCC3)s2)o1,scaled lipid accumulation score,[1],0.373
same,scaled lipid accumulation score,[2],0.262 and 0.17
same,scaled lipid accumulation score,[3],0.414 and 0.498
same,scaled lipid accumulation score,[6],0.468
same,scaled lipid accumulation score,[4],0.32 and 0.42 and 0.56
CN([C@@H](Cc1ccc(OS(=O)(=O)c2cccc3cnccc23)cc1)C(=O)N1CCN(c2ccccc2)CC1)S(=O)(=O)c1cccc2cnccc12,scaled lipid accumulation score,[1],≤ 0
same,scaled lipid accumulation score,[2],≤ 0
same,scaled lipid accumulation score,[3],≤ 0
same,scaled lipid accumulation score,[4],0.021
COC(=O)C1=CO[C@@H](C)[C@H]2CN3CCc4c([nH]c5ccccc45)[C@@H]3C[C@H]12 [Ajmalicine hydrochloride],scaled lipid accumulation score,,0.17
CCCCc1nn(-c2ccccc2C(F)(F)F)c(=O)n1Cc1ccc(-c2ccccc2S(=O)(=O)NC(=O)c2sccc2C)cc1,scaled lipid accumulation score,[4],≤ -0.001
c1ccc2c(-c3cnn4cc(-c5ccc(N6CCNCC6)cc5)cnc34)ccnc2c1,scaled lipid accumulation score,[1],0.107
same,scaled lipid accumulation score,[2],≤ -0.009
same,scaled lipid accumulation score,[3],0.656
same,scaled lipid accumulation score,[4],0.103
"CCCCCC(=O)CC[C@@H]1[C@@H](C/C=C\CCCC(=O)O)[C@@H](O)C[C@H]1O [13,14-dihydro-15-keto Prostaglandin F2.alpha.]",scaled lipid accumulation score,[5],≤ 0
NC(=O)c1cccc(-c2cc(Nc3ccc(OC(F)(F)F)cc3)ncn2)c1,scaled lipid accumulation score,[1],≤ 0
same,scaled lipid accumulation score,[2],≤ 0
same,scaled lipid accumulation score,[3],0.03
same,scaled lipid accumulation score,[6],≤ 0
same,scaled lipid accumulation score,[4],≤ 0 and 0.198
CCCCCCCCCCCCC(O)C(=O)O (stereo unspecified) [2-Hydroxymyristic acid],scaled lipid accumulation score,[5],0.03
CCCCCCCCCCCCC(O)C(=O)O (stereo unspecified) [2-Hydroxymyristic Acid],scaled lipid accumulation score,[5],≤ 0
CC1=CC(=O)c2ccccc2C1=O [Menadione] [listing 1 of 2 here],scaled lipid accumulation score,,0.873 (active)
"COC1=C(OC)C(=O)c2ccccc2C1=O [2,3-Dimethoxy-1,4-naphthoquinone]",scaled lipid accumulation score,[4],0.634
CC1=CC(=O)c2ccccc2C1=O [Menadione] [listing 2 of 2 here],scaled lipid accumulation score,[6],≤ 0
same,scaled lipid accumulation score,[4],0.707 and ≤ 0
same,scaled lipid accumulation score,library stock concentration: 11.6 mM,0.594
O=C1NC(=O)/C(=C/c2ccc3nccnc3c2)S1,scaled lipid accumulation score,[1],≤ -0.016
same,scaled lipid accumulation score,[2],≤ -0.016
same,scaled lipid accumulation score,[3],≤ -0.016
same,scaled lipid accumulation score,[4],≤ -0.016
COc1cc(CNC(=O)CCCC/C=C/C(C)C)ccc1O [E-Capsaicin],scaled lipid accumulation score,library stock concentration: 16.4 mM,0.112
COc1cc(CNC(=O)CCCC/C=C/C(C)C)ccc1O [E-capsaicin],scaled lipid accumulation score,[4],≤ 0
COc1cc(CNC(=O)CCCC/C=C/C(C)C)ccc1O [Capsaicin],scaled lipid accumulation score,,≤ 0
same,scaled lipid accumulation score,[5],≤ 0
same,scaled lipid accumulation score,[4],≤ 0
COc1cc(CNC(=O)CCCC/C=C/C(C)C)ccc1O [(E)-Capsaicin],scaled lipid accumulation score,[4],≤ 0
COc1c(C)c2c(c(O)c1C/C=C(\C)CCC(=O)OCCN1CCOCC1)C(=O)OC2 [Mycophenolate Mofetil],scaled lipid accumulation score,[6],≤ 0
same,scaled lipid accumulation score,[4],≤ 0
CC(C)c1cccc(C(C)C)c1N1C(=O)c2ccc(O)cc2C1=O,scaled lipid accumulation score,[4],0.259
CN(C)CC(C)(C)CNc1nn2c(-c3ccccc3)nnc2cc1C1CCC1,scaled lipid accumulation score,[2],≤ -0.005
same,scaled lipid accumulation score,[3],≤ -0.005
same,scaled lipid accumulation score,[4],0.159
